rCAG binder: binders of r(CAG) RNA repeats, primary screen, biochemical, fluorescence | r(CAG) RNA repeat, TO-PRO-1 dye displacement fluorescence | inhibition, % at 3 µM | hit rate 1.3% among 370,000;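 active = inhibition above the plate cutoff, the mean of all test compounds on that plate plus 3 SD, cut at about 35% in these data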;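 also: 0% = DMSO alone and 100% = 100 µM mitoxantrone as full dye displacement; higher means more dye released from RNA so lower well fluorescence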
MsrA inh: bovine MsrA enzyme inhibitors, primary screen, biochemical, absorbance, HTS; purified bovine MsrA, absorbance read-out; hit rate 0.75% among 360,000; Methionine sulfoxide reductase A (Bos taurus); inhibition, % at 15.5 µM; AID 651718, 2012; in the data active = inhibition above about 4.5%;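 also: 0% = vehicle wells with enzyme and 100% = reference inhibitor wells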
NadD inh: inhibitors of S. aureus NadD, primary screen, biochemical, colorimetric, uHTS; inhibition, % at 20 µM; Nicotinate-nucleotide adenylyltransferase NadD (Staphylococcus aureus N315); hit rate 0.78% among 360,000; purified NadD enzyme, colorimetric absorbance read-out; AID 602399, 2012; in the data active = inhibition above about 26%
bovine MsrA act: bovine MsrA enzyme activators, primary screen, biochemical, absorbance, HTS. Methionine sulfoxide reductase A (Bos taurus). purified bovine MsrA, absorbance read-out. activation, % at 10.6 µM. hit rate 0.3% among 360,000; in the data active = activation above about 7.5%;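 also: 0% = vehicle and 100% = reference activator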
rCAG binder conf: small molecules binding CAG repeat RNA – biochemical, fluorescence, confirmation. hit rate 70% among 4,300. r(CAG) RNA repeat, TO-PRO-1 dye displacement fluorescence. shares compounds with rCAG binder. inhibition, % at 3 µM. AID 652065, 2013;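 active = inhibition above a per-plate cutoff, the mean inhibition of sample wells plus 3 SD, cut at about 35% in these data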;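 also: loss of TO-PRO-1 fluorescence as compound displaces dye from 1x1 AA loop RNA; 0% = DMSO only wells and 100% = 100 µM mitoxantrone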
dCAG dye counter: displacement of TO-PRO-1 from CAG DNA duplex, counter-screen for rCAG RNA repeat binder project, biochemical, fluorescence, TO-PRO-1 dye, d(CAG) DNA oligo; shares compounds with rCAG binder; d(CAG) DNA oligo TO-PRO-1 dye displacement; inhibition, % at 3 µM; hit rate 94% among 4,300; AID 652068, 2013;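 active = inhibition above its plate's cutoff, the mean test-well inhibition plus 3 SD, cut at about 4.8% in these data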;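 also: 0% = DNA dye mix with DMSO and 100% = 100 µM mitoxantrone; hits displace the dye from DNA and so lower well fluorescence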
dCAG dye DR: inhibitors of DNA CAG/GTC TO-PRO-1 complex, dose response, counter-screen for rCAG RNA repeat binder project, biochemical, fluorescence, TO-PRO-1 dye; shares compounds with rCAG binder; DNA CAG/GTC duplex TO-PRO-1 dye displacement fluorescence; IC50, µM; hit rate 20% among 250; AID 686960, 2013; in the data active = IC50 below about 10 µM
An asterisk follows results filed as active; i = inactive; / = no result shown. A selection: hits, their analogues and other compounds. The true share with any hit is near 2.7%.

SMILES	rCAG binder	MsrA inh	NadD inh	bovine MsrA act	rCAG binder conf	dCAG dye counter	others
O=C(COc1ccccc1Cl)NNC(=O)c1ccc2nc[nH]c2c1	-0.7	0.3	-3.3	-2.5	/	/
O=C(NCc1ccccn1)C1Nc2ccc(C(F)(F)F)cc2C2C=CCC12 (stereo unspecified)	27.6	-0.1	-0.2	-4.2	/	/
CSc1ccccc1C(=O)OCC(=O)Nc1c(C)n(C)n(-c2ccccc2)c1=O	2.4	0.7	0.6	-0.7	/	/
O=C(NCCCN1CCCC1=O)c1ccc([N+](=O)[O-])s1	2.2	3.4	-2.1	-1.3	/	/
Cc1ccc(-c2nc3c4ccccc4ccn3c2Cc2cccc(F)c2)cc1	7.3	0.6	/	/	/	/
COc1ccccc1Cc1c(-c2cccc(Br)c2)nc2ccc(Br)cn12	53.6*	-0.5	18.8	-11.9	15.1	7.3*
CC(c1ccccc1C(=O)O)c1cc(F)cc2ccccc12 (stereo unspecified)	9.0	-0.6	0.2	-1.2	/	/
COC(=O)c1sc2nc(-c3ccco3)ccc2c1N	50.2*	1.7	9.9	-4.3	22.6	11.7*
C=C1c2cccc(O)c2C(O)=C2C(=O)[C@]3(O)C(O)=C(C(N)=O)C(=O)[C@@H](N(C)C)[C@@H]3[C@@H](O)[C@H]12	84.7*	1.9	12.0	-4.1	24.0	9.8*
COc1ccccc1OCC(=O)Nc1nnc(-c2ccco2)s1	57.9*	0.9	1.2	-5.8	7.9	2.8
CC1(C(=O)NS(=O)(=O)c2ccc3c(c2)CCO3)CCN1C(=O)C1(c2ccc(Cl)cc2)CC1 (stereo unspecified)	22.7	0.3	0.8	0.5	/	/
O=c1ccsc2ccccc12	1.4	1.1	4.9	-2.0	/	/
Cc1cc(C)c2nc(NNC(=O)c3ccc(S(=O)(=O)N4CCCCC4)cc3)sc2c1	55.2*	0.6	18.9	0.1	37.8*	15.0*
O=C(COC(=O)c1cn(-c2ccccc2)nc1-c1cccnc1)NC1CC1	1.9	1.4	1.7	-1.1	/	/
Cc1cc(NC(=O)CS(=O)(=O)c2cn(Cc3cccc(Cl)c3)c3ccccc23)no1	4.7	0.5	-3.7	0.0	/	/
CNC(=O)COC(=O)c1cc(-c2ccco2)nc2ccccc12	18.4	2.0	-1.5	-3.4	/	/
COc1ccc(S(=O)(=O)Nc2c(C(=O)O)[nH]c3ccccc23)c(OC)c1	35.6*	-0.3	-0.4	-0.6	18.9	4.3
O=C(NCc1ccco1)/C(=C\c1ccco1)NC(=O)c1ccco1	10.3	0.4	-0.9	-4.0	/	/
NNC(=O)c1cccc(S(=O)(=O)Nc2cc(Cl)ccc2Cl)c1	64.2*	-0.3	-1.4	-2.8	12.5	3.4
COC(=O)C1=C(CSc2nc3c(cc2C#N)CN(C)CC3)OC(N)=C(C#N)C1c1ccc(F)cc1 (stereo unspecified)	50.3*	0.1	21.1	-1.6	27.3	15.8*
CCN(CC)C(=O)CSc1nc2c(sc(=S)n2-c2ccc(C)cc2C)c(=O)[nH]1	39.2*	2.6	8.1	-6.0	46.5*	14.6*
CC(=O)Nc1ccc(S(=O)(=O)Nc2nc3ccccc3nc2Nc2cccc(O)c2)cc1	58.6*	1.2	-0.5	-2.9	46.0*	11.8*
COc1cccc(C(=O)Nc2sc(C(C)C)cc2C(N)=O)c1OC	15.2	-0.2	-7.2	-3.0	/	/
CN(C)CCNc1ncnc2c1sc1nc(-c3ccccc3)c3c(c12)CCCC3	14.6	-1.0	9.5	-1.7	/	/
O=C(NC(Cc1c[nH]c2ccccc12)C(=O)NCCCN1CCOCC1)c1cccs1 (stereo unspecified)	-3.8	-1.3	-9.6	-0.3	/	/
SMILES	rCAG binder	MsrA inh	NadD inh	bovine MsrA act	rCAG binder conf	dCAG dye counter	others
COc1ccc(/C=C2\SC(=S)N(NS(=O)(=O)c3ccc(C)cc3)C2=O)c(OC)c1	86.6*	-0.1	14.4	-1.7	85.3*	57.5*
CC1(C(=O)NS(=O)(=O)c2ccccc2Cl)CCN1C(=O)C1(c2ccc(Cl)cc2)CC1 (stereo unspecified)	35.9*	-0.9	1.8	-2.1	28.5	5.1*
CCOC(=O)C1=C(C)N=c2s/c(=C\c3cccc(OCC(=O)O)c3)c(=O)n2C1c1ccccc1 (stereo unspecified)	75.7*	0.4	8.4	-0.9	74.8*	36.3*
COc1cc(-c2noc(CCC(=O)NC3CCCCC3)n2)cc(OC)c1OC	-3.6	-0.3	3.6	-0.9	/	/
Cc1cccc(NC(=O)CN2C(=O)S/C(=C\c3ccc(-c4cccc(C(=O)O)c4C)o3)C2=O)c1	14.8	2.7	/	/	/	/
NC(COCc1ccccc1)c1csc(NC(=O)Nc2cccc(C(F)(F)F)c2)n1 (stereo unspecified)	43.1*	-1.6	0.3	-3.8	29.9	5.1*
O=C(N/N=C/c1cc(Cl)cc([N+](=O)[O-])c1O)c1cccc(S(=O)(=O)N2CCOCC2)c1	68.1*	1.2	16.7	-1.1	56.3*	20.2*
CCCCC[C@@H]1C=C(C(=O)O)[C@H](c2ccc(Br)cc2)N1S(=O)(=O)c1ccc(C)cc1	80.5*	-0.3	10.2	-4.6	69.2*	30.9*
O=C(O)c1ccc(COc2ccc3ccccc3c2/C=C2/NC(=O)N(Cc3ccc(F)cc3)C2=O)cc1	24.8	-0.8	17.1	-2.6	/	/
COc1ccc(CCC(=O)NCC(c2ccco2)N2CCc3ccccc32)cc1 (stereo unspecified)	-1.4	-0.6	-1.0	1.0	/	/
CCC(C)NC(=O)CCSCCC(=O)NC(C)CC (stereo unspecified)	2.1	0.3	0.9	-9.2	/	/
O=C(O)CC1(CC(=O)Nc2cc(C(F)(F)F)cc(C(F)(F)F)c2)CCCCC1	41.8*	0.9	-1.3	-2.3	24.3	4.8*
COc1ccccc1Cc1c(-c2ccccc2)nc2ccc(Br)cn12	16.8	-0.3	5.8	-2.7	/	/
COC(=O)c1sc(S(=O)(=O)Nc2ccc(Br)cc2)c(C(=O)OC)c1C	57.1*	-0.3	-0.8	-9.2	42.0*	13.9*
Cc1cccc(NC(=O)CN2C(=O)N/C(=C\c3ccc(-c4cccc(C(=O)O)c4)o3)C2=O)c1	68.6*	2.0	13.0	-4.1	73.3*	37.0*
Cc1ccc(Cc2c(-c3cccc(Br)c3)nc3ccc(Br)cn23)cc1	37.8*	-0.2	17.5	-0.3	31.1	9.7*
CCC(C)c1ccc(OCC(=O)Nc2cccc(C(=O)Nc3ccc(C(=O)O)cc3)c2)cc1 (stereo unspecified)	75.1*	1.0	14.3	-3.3	75.0*	39.4*
CC[C@@H]1C=C(C(=O)O)[C@H](c2ccc(OC)c(OC)c2)N1S(=O)(=O)c1ccc(C)cc1	5.9	1.3	-2.3	-4.6	/	/

Bioassay records as filed in PubChem.
